The text below walks through data of the supplement of paper PMC10338343.

± gives the standard deviation. Whole data set: some 8,200 sequences, median “pre-steady-state target cleavage rate” near 0.024, cut for the highest 2% near 1.3. The sample holds the highest values, similar sequences and a random draw of the others, so the mix is not that of the screen.

In this experiment the test system is MIWI (PIWIL1) piRISC loaded with L1MC piRNA (30 nt). Nature of the experiment: pre-steady-state target cleavage rate (min^-1); MIWI and MILI are mouse PIWI proteins and EfPiwi is from a freshwater sponge; tags in brackets are library labels; higher = faster piRNA-guided slicing of the target. To be noted: guide: L1MC piRNA 5'p-UAACUAAAUACUAUGCAAGCUGUAGGUCCU
An outline of the steps: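 In this Cleave-'n-Seq assay, uncleaved targets were sequenced and normalised to depth and to weakly complementary targets. They came from a transcribed, DNA-blocked target RNA library […] mixed with 1 nM active affinity-purified piRISC carrying one synthetic guide, with or without 500 nM GTSF1 partner protein, in HEPES–potassium acetate buffer at 33 °C for 0–8 or 0–960 min. After three trials were pooled and k3 was capped at 0.0001 min^-1, the pre-steady-state cleavage rate was obtained from a burst-and-steady-state fit.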

The mark [1] stands for this setting: auxiliary factor: 500 nM mouse GTSF1.
Setting [2] is: auxiliary factor: none (no GTSF1).
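Further: 1 nM active piRISC with 0.1 nM target library at 33 °C single turnover.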

In the case of UCCUGCUAGAGCUUGCAUAGUAUUUACAAA, under setting [1], the “pre-steady-state target cleavage rate” value is 0.186 ± 0.047. In the case of ACGACCUACAGCUUGGAUAGUAUUUAGUUA, the “pre-steady-state target cleavage rate” value runs as follows: under setting [1], 1.68 ± 0.067; under setting [2], 0.0728 ± 0.011.

Turning to UCCUGGAUCAGCAUGCAUAGUAUUUACAAA, the “pre-steady-state target cleavage rate” value under setting [1] turned out to be 0.156 ± 0.034. Take UCCACCUACAGCGUGCAUAGUAUUUAGUUA: the “pre-steady-state target cleavage rate” value by setting is: under setting [1], 1.06 ± 0.04; under setting [2], 0.0325 ± 0.0056. For UGGACCUAAGCUUGCAUAGUAUUUAGUUA, the “pre-steady-state target cleavage rate” value is, setting by setting: under setting [1], 1.27 ± 0.083; under setting [2], 0.0446 ± 0.012.

On to UCCUGGAUGAGCUUGCAUAGUAUUUUCUAA, for which, under setting [1], the “pre-steady-state target cleavage rate” value came out at 0.222 ± 0.052.

Consider AGGACCUACAGCCUUGCAUAGUAUUUAGUUA, for which the “pre-steady-state target cleavage rate” value by setting is: under setting [1], 1.23 ± 0.069; under setting [2], 0.0878 ± 0.019. For UGGACCUUACAGCUUGCAUAGUAUUUAGUUA, the “pre-steady-state target cleavage rate” value reads like this: under setting [1], 1.58 ± 0.095; under setting [2], 0.0853 ± 0.016. The corresponding values for AGGACCUUCAGCUUGCAUAGUAUUUUCAAA are 0.311 ± 0.038 and 0.00593 ± 0.0032.

On to AGGACCUAGCAGCUUGCAUAGUAUUUAGUUA, for which the “pre-steady-state target cleavage rate” value reads like this: under setting [1], 1.21 ± 0.073; under setting [2], 0.0735 ± 0.015.

Take UCCUGGAUCAGCUCUGCAUAGUAUUUAGUUA: the “pre-steady-state target cleavage rate” value turned out to be 0.985 ± 0.054 under setting [1] and 0.0138 ± 0.0041 under setting [2].

With UCCUCCUACAGCUUACAUAGUAUUUAGUUA, the “pre-steady-state target cleavage rate” value worked out at 1.14 ± 0.031 under setting [1] and 0.0275 ± 0.0041 under setting [2].

In the case of UCCACCUACAGCUUGGAUAGUAUUUAGUAA, the “pre-steady-state target cleavage rate” value was 0.747 ± 0.054 under setting [1] and 0.0244 ± 0.0052 under setting [2]. For the sequence UCCUCCUACCGCUUGCAUAGUAUUUAGUUA, the “pre-steady-state target cleavage rate” value by setting is: under setting [1], 1.34 ± 0.062; under setting [2], 0.0565 ± 0.0099. Regarding AGGACCUGCAGCUUGCAUAGUAUUUAGUUA, the “pre-steady-state target cleavage rate” value runs as follows: under setting [1], 1.38 ± 0.088; under setting [2], 0.0689 ± 0.014. Regarding UGGACCUAGAGCUUGCUUAGUAUUUAGUUA, the “pre-steady-state target cleavage rate” value was 1.18 ± 0.095 under setting [1] and 0.0321 ± 0.0069 under setting [2]. The corresponding values for UCCUGCUACAGGUUGCAUAGUAUUUAGUUA are 1.03 ± 0.037 and 0.0257 ± 0.0052. On to UCGAUCUACAGCUUGCAUAGUAUUUAGUUA, for which the “pre-steady-state target cleavage rate” value runs as follows: under setting [1], 1.61 ± 0.05; under setting [2], 0.072 ± 0.013. For UGUGACCUACAGCUUGCAUAGUAUUUAGUUA, the “pre-steady-state target cleavage rate” value stood at 1.45 ± 0.063 under setting [1] and 0.0959 ± 0.018 under setting [2]. As to UCCUGGAUCAGCUUGCUAUAGUAUUUAGUUA, the “pre-steady-state target cleavage rate” value under setting [1] worked out at 0.00584 ± 0.0043. Take UGGACCUACAGCUUGCAUAGUAUAUUAGUUA: the “pre-steady-state target cleavage rate” value is, setting by setting: under setting [1], 1.33 ± 0.079; under setting [2], 0.0409 ± 0.0089.

GGGACCUACAGCUUGCAUAGUAUUUAGUUA: the “pre-steady-state target cleavage rate” value under setting [1] stood at 1.32 ± 0.097 and the “pre-steady-state target cleavage rate” value under setting [2] worked out at 0.113 ± 0.025. In the case of UGGUCCUACAGCUUGCAUAGUAUUUUGUUA, the “pre-steady-state target cleavage rate” value came to 0.679 ± 0.03 under setting [1] and 0.0592 ± 0.011 under setting [2].

Consider UGCACCUACAGCUUGCUUAGUAUUUAGUUA, for which the “pre-steady-state target cleavage rate” value is, setting by setting: under setting [1], 1.25 ± 0.092; under setting [2], 0.031 ± 0.0064.

For the sequence AGGACCUACAGCUUGCAUAGAAUUUAGUUA, the “pre-steady-state target cleavage rate” value stood at 0.559 ± 0.044 under setting [1] and 0.0408 ± 0.011 under setting [2]. The corresponding values for AGGAGGUACAGCUUGCAUAGUAUUUAGAAA are 0.324 ± 0.044 and 0.0123 ± 0.0037. For the sequence UCCUGCAACAGCUUGCAUAGUAUUUAGAAA, the “pre-steady-state target cleavage rate” value runs as follows: under setting [1], 0.429 ± 0.059; under setting [2], 0.00469 ± 0.0034. In the case of AGGACCAACAGCUUGCAUAGUAUUUAGUAA, the “pre-steady-state target cleavage rate” value runs as follows: under setting [1], 0.974 ± 0.079; under setting [2], 0.0722 ± 0.014. For the sequence UCCUGCUGCAGCUUGCAUAGUAUUUAGUUA, the “pre-steady-state target cleavage rate” value reads like this: under setting [1], 1.27 ± 0.058; under setting [2], 0.0512 ± 0.011. Regarding UCCUCCUACAGCUCUGCAUAGUAUUUAGUUA, the “pre-steady-state target cleavage rate” value is 1.03 ± 0.044 under setting [1] and 0.0182 ± 0.0041 under setting [2]. Taken in the same sequence, the figures for UGGACGUACAGCUUGCAUAGUAUUAAGUUA were 0.721 ± 0.069 and 0.0383 ± 0.0073. Regarding AGGACCUACCGCUUGCAUAGUAUUUAGUUA, the “pre-steady-state target cleavage rate” value amounted to 1.43 ± 0.082 under setting [1] and 0.0866 ± 0.017 under setting [2]. On to UCCACCUACAGCUUGGAAAGUAUUUAGUUA, for which the “pre-steady-state target cleavage rate” value reads like this: under setting [1], 1.01 ± 0.03; under setting [2], 0.00576 ± 0.0018. In the case of AGGACCUACAGCUUGCAUAGUAUUUAAUUA, the “pre-steady-state target cleavage rate” value is, setting by setting: under setting [1], 0.357 ± 0.033; under setting [2], 0.0325 ± 0.0055.

As for UCGAGCUACAGCUUGCAUAGUAUUUUGUUA, the “pre-steady-state target cleavage rate” value reads like this: under setting [1], 1.06 ± 0.06; under setting [2], 0.0528 ± 0.0088.

Take UCCUGGAACAGCUAGCAUAGUAUUUAGUUA: the “pre-steady-state target cleavage rate” value came to 0.836 ± 0.027 under setting [1] and 0.022 ± 0.0049 under setting [2].

With AGGACCUACAGCUUGCAUAGUUAAUUCAAA, the “pre-steady-state target cleavage rate” value under setting [1] was found to be 0.786 ± 0.23. Consider UCCACCUACAGGUUGCAAAGUAUUUAGUUA, for which the “pre-steady-state target cleavage rate” value under setting [1] came out at 1 ± 0.04 and the “pre-steady-state target cleavage rate” value under setting [2] was 0.0166 ± 0.0038. UCGACCUACAGCUUGCUUAGUAUUUAGUUA: the “pre-steady-state target cleavage rate” value is 1.66 ± 0.074 under setting [1] and 0.0474 ± 0.01 under setting [2].
